The list is not random: actives were taken first. Their share in the collection is about 12%.
Lmaj promast: reduces viability of Leishmania major promastigotes; resazurin fluorescence viability; inhibition, % at 10 µM; 9% of 200,000 active; in the data active = inhibition above about 50%;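 also: promastigotes grown with compound for 44 hours at 28 °C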
Insulin prom inh: TRM-6 insulin promoter activity inhibition | TRM-6 cells (human fetal islet line), insulin promoter-eGFP reporter, imaging; reporter expression induced with tamoxifen | inhibition, % at 2 µM | 0.9% of 130,000 active;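 active = inhibition above the mean plus 3 SD, with well images judged a real hit on visual review, cut at about 60% in these data, passing the limit was not always enough; inconclusive = inhibition over the cutoff but images rejected on review; inactive = inhibition not above the cutoff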
WT yeast gro inh: growth inhibition of WT yeast, mitochondrial fusion screen. mitochondrial fusion phenotypic screen, WT strain. inhibition, % at 10 µM. 2.1% of 190,000 active; in the data active = inhibition above about 58%; tested in S. cerevisiae
ROMK primary: modulates human ROMK potassium channel activity | Tet-inducible ROMK, thallium flux fluorescence; actives lie on both sides | 2% of 130,000 active | B-score at 10 µM | P48048;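 active = signal ratio slope over the read window, or its plate-corrected B-score, at least 3 SD from the plate mean, either direction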;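 also: B-score of the F/F0 ratio slope over 7 to 12 s after thallium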
Cl transport mod: modulators of human KCC2 chloride dependent transport; KCC2 cells, thallium flux FluoZin-2 fluorescence; Q9H2X9; 2.2% of 190,000 active; AID 1456; B-score of Tl+ flux slope (higher = more flux/activation; lower = inhibition) at 10 µM;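 active = thallium flux slope and its plate-corrected score both differing from the plate sample mean at a set confidence after two filtering rounds, in either direction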;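 also: slope of fluorescence scaled to starting intensity during 10 to 20 s after thallium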
Target sequence (Q9H2X9 whole entry, looked up): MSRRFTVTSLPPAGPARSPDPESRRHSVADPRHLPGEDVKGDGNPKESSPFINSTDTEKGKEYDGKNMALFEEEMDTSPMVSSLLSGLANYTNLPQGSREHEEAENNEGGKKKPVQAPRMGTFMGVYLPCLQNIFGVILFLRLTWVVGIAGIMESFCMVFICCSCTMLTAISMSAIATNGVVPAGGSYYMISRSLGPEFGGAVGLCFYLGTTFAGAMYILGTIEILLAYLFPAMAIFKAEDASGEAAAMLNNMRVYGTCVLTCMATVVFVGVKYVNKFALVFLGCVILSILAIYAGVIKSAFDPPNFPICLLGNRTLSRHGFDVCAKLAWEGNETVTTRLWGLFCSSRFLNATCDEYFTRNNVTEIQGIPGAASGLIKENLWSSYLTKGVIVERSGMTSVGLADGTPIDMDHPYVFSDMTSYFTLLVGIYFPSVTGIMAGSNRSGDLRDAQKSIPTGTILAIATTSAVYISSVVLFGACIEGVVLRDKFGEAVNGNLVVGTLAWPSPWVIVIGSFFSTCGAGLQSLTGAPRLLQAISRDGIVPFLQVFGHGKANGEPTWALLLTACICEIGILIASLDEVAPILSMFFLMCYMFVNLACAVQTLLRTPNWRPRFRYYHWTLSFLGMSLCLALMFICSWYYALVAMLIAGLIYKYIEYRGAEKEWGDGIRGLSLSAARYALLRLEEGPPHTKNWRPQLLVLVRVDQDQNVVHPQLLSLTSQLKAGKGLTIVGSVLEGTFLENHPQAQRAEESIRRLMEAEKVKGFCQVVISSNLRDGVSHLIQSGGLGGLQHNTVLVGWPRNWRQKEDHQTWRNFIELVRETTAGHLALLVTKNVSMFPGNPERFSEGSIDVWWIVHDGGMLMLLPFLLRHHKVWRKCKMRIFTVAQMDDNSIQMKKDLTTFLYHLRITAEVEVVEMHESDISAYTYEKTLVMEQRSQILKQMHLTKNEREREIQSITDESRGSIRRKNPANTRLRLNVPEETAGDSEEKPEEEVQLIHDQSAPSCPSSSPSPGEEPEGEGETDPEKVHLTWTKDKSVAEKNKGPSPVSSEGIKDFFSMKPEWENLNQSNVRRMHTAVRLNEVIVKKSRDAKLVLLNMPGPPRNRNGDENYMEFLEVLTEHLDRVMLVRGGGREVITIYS
Insulin prom up: MIN6 insulin promoter up-regulation; MIN6 insulin promoter-GFP reporter, high-content imaging; stronger effect = higher value; z-score at 5 µM; 0.3% of 190,000 active;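 active = z-score above 3 at 5 µM with at least 500 cells counted in the well; inconclusive = wells under 500 cells, flagged as cytotoxic or low count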
ROMK hit retest: confirmation of human ROMK potassium channel modulators; shares compounds with ROMK primary; ROMK thallium flux, fluorescence ratio; stronger effect = lower value; normalized thallium flux (F/F0 slope) at 10 µM; 54% of 3,000 active; AID 1917;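 active = Flux at 10 µM at least 3 SD below or above vehicle control mean in one or both replicates; inconclusive = no clear call, values can overlap the other calls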
Numbers stand for hits; n = inactive; u = inconclusive; x = no result shown.

SMILES	Lmaj promast	Insulin prom inh	WT yeast gro inh	ROMK primary	Cl transport mod	Insulin prom up	ROMK hit retest
CN(C)S(=O)(=O)c1ccc(C(=O)Nc2nc(-c3ccccc3)c(C(=O)c3ccccc3)s2)cc1	n	n	n	1.2	n	n	n
COc1ccc(Cl)cc1-c1nc(SCC(=O)NC(C)(C)C)n[nH]1	n	n	n	n	n	n	x
Cc1ccccc1NC(=O)COC(=O)c1ccc(S(C)(=O)=O)c([N+](=O)[O-])c1	n	n	n	-3.5	n	n	u
CCOc1ccccc1CNS(=O)(=O)c1ccc2c(c1)oc(=O)n2C	n	x	n	x	x	n	x
Cc1nnnn1/C(=C\c1ccccc1)C(=O)OCC(=O)NC(C)(C)C	n	n	n	-8.2	n	n	0.043
CC(=O)/C=C(\C)Nc1c(C)n(C)n(-c2ccccc2)c1=O	n	n	n	1.8	n	n	u
O=C(CN(C(=O)c1csnn1)c1ccc(F)cc1)NCc1ccc(F)cc1	n	x	n	n	n	n	x
O=C(Nc1ccc(NC(=O)c2cccs2)cc1)c1cccnc1	n	x	n	n	n	n	x
COc1ccccc1CN(Cc1cc2cc(C)cc(C)c2[nH]c1=O)Cc1nnnn1CC1CCCO1 (stereo not given)	56	x	n	-4.1	n	n	0.066
N/C(CN1CCCC1=O)=N\OC(=O)c1ccc(Cl)c(Cl)c1	n	n	n	n	n	n	x
Cc1ccc2cc(C=O)c(Cl)nc2c1	n	x	n	3.7	n	n	n
CC(=O)c1cccc(NC(=S)NC2CCCCC2)c1	n	n	n	n	n	n	x
CCc1ccc(C2C3=C(CC(C)(C)CC3=O)Nc3c2c(=O)[nH]c2nc(C)nn32)cc1 (stereo not given)	n	x	n	n	n	n	x
O=[N+]([O-])c1ccc2nc(CCCc3nc4ccc([N+](=O)[O-])cc4[nH]3)[nH]c2c1	n	x	n	-6.89	x	n	0.0268
N#C/C(=C\c1ccc(Cl)cc1)c1n[nH]c(Cn2cncn2)n1	n	n	n	-4.1	n	n	0.047
O=C(CC(Nc1ccccc1Cl)C(=O)O)c1ccccc1 (stereo not given)	n	n	n	n	n	n	x
Cc1cccc(N2CCN(C(=O)Cc3cn(C)c4ccccc34)CC2)c1C	n	n	n	n	n	n	x
CSc1ccc(/C=C(\C#N)C(=O)NC2CCCCC2C)cc1 (stereo not given)	55.3	n	n	-3.12	n	n	0.0465
CC1=NN(c2ccccc2)C(=O)/C1=C\C=C1/N(C)c2ccccc2C1(C)C	n	x	n	x	n	n	n
Cn1nc(-c2ccc(Cl)cc2)c2cc(C(=O)NCCCN3CCCC3)sc21	100	x	n	x	x	n	0.059
COc1ccccc1N1CCN(C(=O)C(NS(=O)(=O)c2cccs2)c2ccccc2)CC1 (stereo not given)	n	x	n	x	n	x	x
CCCCOc1ccc(CSCCN=C(N)N)cc1	97	x	n	-3.4	n	n	0.054
COc1ccc(C(=O)N2CCN(c3ccc([N+](=O)[O-])c(NCCc4ccc(OC)c(OC)c4)c3)CC2)cc1	n	n	n	x	n	u	0.06
O=P(c1ccccc1)(c1ccccc1)C(O)c1ccco1 (stereo not given)	n	n	n	2.2	n	n	n
Cc1cc([N+](=O)[O-])cc(C)c1OCC(=O)N/N=C/c1ccc(OC(=O)c2ccccc2)cc1	n	n	n	n	n	n	x
SMILES	Lmaj promast	Insulin prom inh	WT yeast gro inh	ROMK primary	Cl transport mod	Insulin prom up	ROMK hit retest
c1ccc(N2CCOCCOCCOCCOCCOCC2)cc1	n	x	n	-6.7	n	n	n
Cc1cccc(N=Cc2[nH]c3ccc(Br)c(Cl)c3c2O)c1	n	n	n	n	n	x	x
COc1ccc(N2C(=O)C(CC(N)=O)N(NC(=O)c3cccc(OC)c3)C2=S)cc1 (stereo not given)	n	n	n	n	n	n	x
COc1ccc(Cl)cc1NC(=S)N(CCCN1CCOCC1)Cc1cn(C)c2ccccc12	100	n	n	-3.9	n	x	n
COc1ccc(CNS(=O)(=O)c2ccc3oc(C(=O)O)c(C)c3c2)cc1	n	n	n	x	n	x	x
CCOC(=O)Nc1ccc2c(c1)N(C(=O)CN1CCN(C)CC1)c1ccccc1S2	n	n	n	x	n	n	x
Cc1ccc(CCN2C(=O)CCC2(C)C(=O)NC2CCCC2)cc1 (stereo not given)	n	n	n	n	n	n	n
Cc1ccc(S(=O)(=O)NC(=O)Nc2ccc(F)cc2)cc1	n	n	n	n	n	n	x
NNC(=O)c1cc2c(N3CCC(Cc4ccccc4)CC3)ncnc2s1	n	n	58.1	-4.52	n	n	n
CN(C)S(=O)(=O)c1cccc(NC(=O)COC(=O)CCOc2ccccc2)c1	n	x	n	n	n	n	x
Cc1ccc(NC(=S)NNC(=S)Nc2ccc(C)cc2C)cc1	n	x	n	5.3	n	n	n
COc1ccc(S(=O)(=O)/N=C2/C=CC(=O)C(C)=C2C)cc1	n	n	n	x	n	n	x
COc1ccc(OC)c(CNC(=O)COc2cc(=O)n(C)c3ccccc23)c1	n	n	x	x	n	x	x
c1ccc2c(c1)OCCOCCOCCOCCOCCOc1ccccc1OCCOCCOCCO2	100	x	n	-4.8	n	n	0.042
CCCCn1c(=N)n(CC(O)COc2cccc(C)c2)c2ccccc21 (stereo not given)	100	n	n	-5.8	x	u	0.051
CCCc1ccc(Oc2cn[nH]c2-c2ccc(O)c(C)c2O)cc1	n	n	83	-4	n	n	0.058
N#C/C(=C\c1ccccc1)c1nc2ncccc2[nH]1	66.2	x	n	-2.54	n	n	0.0534
CCn1cc(C2=NC(c3ccccc3)CO2)c2ccccc21 (stereo not given)	n	n	n	n	n	n	x
Cc1cc(NC(=O)CSc2nnc(-c3c[nH]c4ccccc34)n2-c2ccc(F)cc2)no1	n	x	n	x	n	n	x
CC1CCCCN1CCCNC(=O)c1ccc2c(=O)n(CCc3ccccc3)c(=O)[nH]c2c1 (stereo not given)	n	n	n	-3.01	n	x	u
Cc1cn2c(-c3ccc(Cl)cc3)nnc2s1	n	x	n	x	n	x	n
Cc1ccc(NC(=S)N(CCCN2CCCC2)Cc2cccn2Cc2ccc(Cl)cc2)cc1C	101	n	76	-2.8	n	n	0.062
CC(C)(C)N1CC2(c3ccccc3)CN(C(C)(C)C)CC(c3ccccc3)(C1)C2=O	n	n	n	3	n	x	n
Cc1ncccc1C(=O)N1CCCC(C(=O)c2ccc3c4c(cccc24)CC3)C1 (stereo not given)	n	x	n	n	n	n	x
Cc1scc2c1N(C(=O)CN1CCN(C)CC1)c1ccccc1NC2=O	n	n	n	3.12	n	n	n
SMILES	Lmaj promast	Insulin prom inh	WT yeast gro inh	ROMK primary	Cl transport mod	Insulin prom up	ROMK hit retest
COc1ccc2[nH]c(=O)c(CN(C(=O)c3cccnc3)c3ccc(C)c(C)c3)cc2c1	x	x	x	x	n	n	x
Cc1ccccc1OCCNC(=S)Nc1ccccc1	n	x	n	n	n	n	x
CCC1(c2ccccc2)NC(=O)N(CC(=O)Nc2cccc(C#N)c2)C1=O (stereo not given)	n	x	n	n	x	n	x
C=C(Br)Cn1cnc2ccccc21	n	n	n	n	n	n	x
CCOC(=O)C(C)Sc1nc(-c2ccccc2)nc2ccccc12 (stereo not given)	n	n	n	n	n	n	x
CC12COC3(C(=O)Nc4ccccc4)CC1CCC32C (stereo not given)	n	x	n	n	n	n	x
COc1ccc(C(C)=O)cc1CSc1nnc(SCc2cc(C(C)=O)ccc2OC)s1	x	x	x	x	n	n	x
Cc1nc(SCC(=O)N(C)Cc2ccco2)c2c(C)c(C)sc2n1	n	x	n	x	n	n	n

Assay outcomes deposited in PubChem BioAssay by several laboratories.
